Bioassay records as filed in PubChem BioAssay.
Caspase-7 inhib = qHTS Assay for Allosteric/Competitive Inhibitors of Caspase-7; P55210; recombinant caspase-7, Ac-DEVD-AFC fluorescence rate; Potency, µM (top dose mostly 57.5 µM), for the others: at the highest dose activity change, negative = inhibition, actives largely listed as inhibitors; actives 0.02% (n = 75,000); AID 889, 2007; active = well fitted inhibition curve with a large enough effect in the main read-out, with a control signal flat, not every such curve was filed as active; inconclusive = small, poorly fitted or top-dose-only effect, or a change in a side signal; note: potency is the fitted concentration of half-maximal effect; % of control where 0% means no effect
TSHR agonist = qHTS Assay for Agonists of the Thyroid Stimulating Hormone Receptor. Thyrotropin receptor (Homo sapiens), P16473. HEK293-CNG-TSHR cells (CNG channel as cAMP sensor), membrane potential dye, cAMP. Potency, µM (highest dose often 57.1 µM), without a hit: at the top dose activation, actives largely listed as activators. actives 0.48% (n = 73,000). AID 926, 2007; active = well fitted activation curve with a large enough effect in the main read-out, with a control signal flat, not every such curve was filed as active; inconclusive = small, poorly fitted or top-dose-only effect, or a change in a side signal; inactive = no such curve, though single readings can be large or run the other way; % of control where 0% means no effect;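 note: the control signal comes from parental cells without the receptor; potency is the fitted concentration of half-maximal effect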
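cAMP rise detected as CNG-channel membrane depolarization by fluorescent dye (emission 590 nm), 30 min after compound, following 60 min dye loading containing 100 uM RO 20-1724 at room temperature. Cells: TSHR/CNG HEK 293, with parental CNG HEK 293 as control.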
HEK293 cAMP ctrl = qHTS Assay for Agonists of the Thyroid Stimulating Hormone Receptor: Activators of Intracellular cAMP Concentrations in Parental HEK 293; parental HEK293 CNG cAMP sensor, membrane potential fluorescence; Potency, µM (titrated, usually from 57.1 µM), without a hit: at the highest dose activation, actives largely listed as activators; actives 2.5% (n = 73,000); note: potency is the fitted concentration of half-maximal effect; % of control where 0% means no effect; nearly all actives have a fitted effect of over 55% in size
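Parental HEK 293 cells stably expressing a modified CNG channel (no TSHR) report cAMP rise as membrane depolarization. Membrane potential dye with 100 uM RO 20-1724 was loaded for 60 min at room temperature, then compound added for 30 min; fluorescence read at 590 nm.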
Casp1 inh = qHTS Assay for Allosteric/Competitive Inhibitors of Caspase-1. AID 900, 2007. actives 0.03% (n = 75,000). Potency, µM (highest dose often 57.5 µM), inactives show at the top dose activity change, negative = inhibition, most hits filed as inhibitors. Caspase-1 enzyme, Ac-WEHD-AFC fluorogenic rate;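 note: potency is the fitted concentration of half-maximal effect; plate controls were vehicle for no effect and no substrate for full effect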
parental cAMP = Confirmation Concentration-Response Assay for Agonists of the Thyroid Stimulating Hormone Receptor: Activators of Intracellular cAMP Concentrations in Parental HEK 293; shares compounds with TSHR agonist; activity change, negative = inhibition, % at 32.9 µM; 150 tested, under 10 active; parental HEK293 CNG biosensor, cAMP membrane potential fluorescence
The depositor's hits bear a star; ? = inconclusive; nt = no result shown; [ ] = dose if it differs, or a comment. Shown are actives, neighbours in structure and some others; about 2.6% of the full set was active somewhere. Unless noted, calls come from the whole dose curve; as a rule, active = well fitted curve in the direction sought with a large enough effect; inconclusive = small, poorly fitted or top-dose-only effect, or another doubt; inactive = no such curve, though single readings can be large; an effect the other way counts as inactive or inconclusive.

SMILES	Caspase-7 inhib	TSHR agonist	HEK293 cAMP ctrl	Casp1 inh	others
N[C@H](Cc1ccc(N(CCCl)CCCl)cc1)C(=O)O	-2%	6%	12%	1%
CN(C)c1ccc(Cc2ccc(N(C)C)cc2)cc1	-3%	?	-33%	-6%
COc1ccc(C(=O)c2c(C)n(CCN3CCOCC3)c3cc(I)ccc23)cc1	-3%	?	6.3µM*	-4%
S=C=Nc1cccc2ccccc12	-1%	13%	-3%	-3%
CN(C)c1ccc(CN2CC=C(c3ccc(F)cc3)CC2)cc1	-1%	-9%	-9%	-2%	parental cAMP=6[25.6 µM]
O=C1C=CC(=O)c2c(O)cccc21	?	nt	nt	20µM*
CC(C)NC[C@H](O)c1ccc(N)c(C#N)c1	1%	?	0.005µM*	-1%
CCC(=O)Nc1ccc(Cl)c(Cl)c1	0%	nt	nt	1%
CN(C(=O)Cc1ccccc1)[C@H](CN1CCCC1)c1ccccc1	-2%	?	32µM*	0%
O=C1C=Cc2ccccc2C1=O	-8%	14%	-6%	-7%
C[C@]1(C(=O)O)[C@@H]2CC[C@@H](O2)[C@@]1(C)C(=O)O	-1%	9%	16%	2%
CCN(CC)c1ncnc2c1ncn2[C@@H]1O[C@@H](COP(=O)(O)OP(=O)(O)C(Br)(Br)P(=O)(O)O)[C@H](O)[C@@H]1O	1%	8%	24%	5%
Cc1c(C(=O)c2ccc3ccccc3c2)c2cccc3c2n1[C@H](CN1CCOCC1)CO3	-5%	13%	28%	-1%
COC(=O)c1cn(CCOc2ccccc2)c2ccccc12	-2%	?	20µM*	-3%
O=c1[nH]c(=O)n(Cc2ccco2)c(O)c1C=NC1CC1	-1%	nt	8%	-1%	parental cAMP=5
COc1ccc(CN2CCN(C(=O)Cc3ccccc3)CC2)c(OC)c1	0%	15%[11.4 µM]	5%[11.4 µM]	1%
Oc1c(Cl)c(Cl)c(Cl)c(Cl)c1Cl	-8%	?	32µM*	-3%
CN(C(=O)Cc1ccc(Cl)c(Cl)c1)[C@H](CN1CCCC1)c1ccccc1	0%	?	32µM*	2%
CC(=O)N(C1=NCCCS1)c1ccc(F)cc1	2%	?	1.6µM*	0%
CN(C)c1ccc(N(C)C)cc1	0%	?	-15%	-5%
COc1cc2c(c(OC)c1OC)-c1ccc(OC)c(=O)cc1[C@H](NC(C)=O)CC2	1%	-3%	3%	-2%
